The results in this text go back to PMC7862700, “An all-to-all approach to the identification of sequence-specific readers for epigenetic DNA modifications on cytosine”.

Assay in all cases: DAPPL (digital affinity profiling via proximity ligation, sequencing); 10 mM Tris-HCl pH 7.5, 50 mM NaCl, 1 mM DTT, 4% glycerol, room temperature, 30 min; GST-TFs on glutathione beads, 16-mer random dsDNA library, 0.1% formaldehyde crosslink after washing; high values mean tight binding
One assay addresses T1, FLI1 (Homo sapiens, UniProt Q01543 1-452).
T1 sequence: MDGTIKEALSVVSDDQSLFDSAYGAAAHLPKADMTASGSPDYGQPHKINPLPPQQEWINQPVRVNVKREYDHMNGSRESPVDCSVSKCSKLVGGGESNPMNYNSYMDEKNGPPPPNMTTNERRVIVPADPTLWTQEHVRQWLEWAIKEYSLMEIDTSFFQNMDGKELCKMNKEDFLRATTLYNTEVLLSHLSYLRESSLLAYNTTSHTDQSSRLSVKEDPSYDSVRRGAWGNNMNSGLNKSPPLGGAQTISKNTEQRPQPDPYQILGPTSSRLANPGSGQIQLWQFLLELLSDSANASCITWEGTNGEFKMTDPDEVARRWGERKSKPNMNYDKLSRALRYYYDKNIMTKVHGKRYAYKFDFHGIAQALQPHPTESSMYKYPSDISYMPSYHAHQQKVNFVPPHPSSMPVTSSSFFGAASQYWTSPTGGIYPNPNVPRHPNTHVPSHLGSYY
The note with it: protein: recombinant; tags: N-terminal GST; dsDNA, one strand shown. Put shortly:
(§1)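 Binding signal is each hexamer's read frequency for a factor divided by its frequency in the tag-only sample. The factors were GST-fused human transcription factors from yeast, captured on glutathione beads, DNA-barcoded and pooled with that sample. Pools were incubated with 200 nmole of a random double-stranded 16-mer DNA library in Tris/NaCl/DTT/glycerol buffer at room temperature for 30 min, then washed, crosslinked with 0.1% formaldehyde, proximity-ligated with BsaI/T4 ligase (1 h, 37 °C), PCR-amplified and sequenced on an Illumina NextSeq500.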

The target in the next assay is T2, ELK1 (Homo sapiens, UniProt P19419 1-428).
T2 sequence: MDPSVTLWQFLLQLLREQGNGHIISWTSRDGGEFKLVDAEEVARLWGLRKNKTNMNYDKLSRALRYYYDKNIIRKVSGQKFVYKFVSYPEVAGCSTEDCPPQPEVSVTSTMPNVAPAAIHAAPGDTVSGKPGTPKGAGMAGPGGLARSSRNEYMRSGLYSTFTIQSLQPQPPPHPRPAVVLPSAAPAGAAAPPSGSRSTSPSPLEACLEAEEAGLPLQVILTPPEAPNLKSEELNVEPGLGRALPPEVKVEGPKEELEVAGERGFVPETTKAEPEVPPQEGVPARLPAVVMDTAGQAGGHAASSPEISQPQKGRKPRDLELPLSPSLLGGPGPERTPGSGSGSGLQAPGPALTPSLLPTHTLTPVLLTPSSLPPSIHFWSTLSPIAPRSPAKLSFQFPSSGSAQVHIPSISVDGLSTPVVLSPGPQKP
The conditions noted are these: protein: recombinant; tags: N-terminal GST; dsDNA, one strand shown. The method, boiled down: as §1

For a further assay, the target named is T3, GABPA (Homo sapiens, UniProt Q06546 1-454).
T3 sequence: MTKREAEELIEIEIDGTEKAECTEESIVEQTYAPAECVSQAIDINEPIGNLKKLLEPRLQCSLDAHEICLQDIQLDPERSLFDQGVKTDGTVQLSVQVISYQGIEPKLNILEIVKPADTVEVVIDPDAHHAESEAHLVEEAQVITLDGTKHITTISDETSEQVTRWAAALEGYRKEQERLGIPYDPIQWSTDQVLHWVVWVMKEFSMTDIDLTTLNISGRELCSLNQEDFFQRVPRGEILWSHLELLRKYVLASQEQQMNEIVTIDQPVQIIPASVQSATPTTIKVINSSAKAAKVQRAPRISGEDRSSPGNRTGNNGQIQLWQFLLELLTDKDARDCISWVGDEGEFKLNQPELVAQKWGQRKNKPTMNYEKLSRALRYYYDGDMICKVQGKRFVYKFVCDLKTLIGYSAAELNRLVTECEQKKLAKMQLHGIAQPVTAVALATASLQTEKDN
The note with it: protein: recombinant; tags: N-terminal GST; dsDNA, one strand shown. Put shortly: as §1

In the next assay the target is T4, ERG (Homo sapiens, UniProt P11308 1-479).
T4 sequence: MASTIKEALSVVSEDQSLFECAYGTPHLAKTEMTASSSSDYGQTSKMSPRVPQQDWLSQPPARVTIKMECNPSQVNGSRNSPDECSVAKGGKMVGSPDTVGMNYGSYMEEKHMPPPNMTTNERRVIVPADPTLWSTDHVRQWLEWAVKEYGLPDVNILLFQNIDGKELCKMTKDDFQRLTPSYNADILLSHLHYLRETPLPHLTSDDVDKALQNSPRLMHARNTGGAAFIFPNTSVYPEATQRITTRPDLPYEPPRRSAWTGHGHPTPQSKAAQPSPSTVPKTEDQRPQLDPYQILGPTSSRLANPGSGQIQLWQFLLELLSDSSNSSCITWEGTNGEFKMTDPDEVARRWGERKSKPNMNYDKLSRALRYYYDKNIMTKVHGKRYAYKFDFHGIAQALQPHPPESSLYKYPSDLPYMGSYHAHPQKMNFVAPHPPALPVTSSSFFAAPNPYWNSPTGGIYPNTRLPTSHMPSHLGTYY
The conditions noted are these: protein: recombinant; tags: N-terminal GST; dsDNA, one strand shown. The method, boiled down: as §1

The target in a further assay is ELF1 (Homo sapiens, UniProt P32519 1-619). The note with it: protein: recombinant; tags: N-terminal GST; dsDNA, one strand shown. The method, boiled down: as §1
Another assay concerns the target T5, EHF (Homo sapiens, UniProt Q9NZC4 1-300).
T5 sequence: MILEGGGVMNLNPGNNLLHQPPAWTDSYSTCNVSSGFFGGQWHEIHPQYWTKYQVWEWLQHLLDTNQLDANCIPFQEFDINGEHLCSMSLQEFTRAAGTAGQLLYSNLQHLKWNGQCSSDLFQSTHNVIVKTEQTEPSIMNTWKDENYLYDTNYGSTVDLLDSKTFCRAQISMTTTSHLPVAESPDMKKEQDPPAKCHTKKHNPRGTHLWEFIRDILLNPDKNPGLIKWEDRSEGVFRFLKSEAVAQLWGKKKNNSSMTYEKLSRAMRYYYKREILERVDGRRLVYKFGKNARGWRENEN
The conditions noted are these: protein: recombinant; tags: N-terminal GST; dsDNA, one strand shown. The method, boiled down: as §1

A further assay has as its target SPI1 (Homo sapiens, UniProt P17947 1-270). The note with it: protein: recombinant; tags: N-terminal GST; dsDNA, one strand shown. The method, boiled down: as §1
The next assay concerns the target SPIB (Homo sapiens, UniProt Q01892 1-262). The note with it: protein: recombinant; tags: N-terminal GST; dsDNA, one strand shown. Put shortly: as §1
The target in another assay is T6, ELK3 (Homo sapiens, UniProt P41970 1-407).
T6 sequence: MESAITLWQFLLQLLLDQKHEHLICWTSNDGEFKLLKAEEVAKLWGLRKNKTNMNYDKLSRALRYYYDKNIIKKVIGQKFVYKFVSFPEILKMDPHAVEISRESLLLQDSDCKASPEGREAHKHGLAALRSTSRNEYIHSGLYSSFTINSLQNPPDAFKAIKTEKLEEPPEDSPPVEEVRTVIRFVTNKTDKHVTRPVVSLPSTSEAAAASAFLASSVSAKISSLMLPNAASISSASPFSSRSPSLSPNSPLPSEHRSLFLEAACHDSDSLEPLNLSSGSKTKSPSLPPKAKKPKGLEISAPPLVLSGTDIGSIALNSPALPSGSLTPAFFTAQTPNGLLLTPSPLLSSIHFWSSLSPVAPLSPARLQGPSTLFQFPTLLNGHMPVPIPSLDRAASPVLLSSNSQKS
The note with it: protein: recombinant; tags: N-terminal GST; dsDNA, one strand shown. The method, boiled down: as §1

The target in the next assay is T7, FEV (Homo sapiens, UniProt Q99581 1-238).
T7 sequence: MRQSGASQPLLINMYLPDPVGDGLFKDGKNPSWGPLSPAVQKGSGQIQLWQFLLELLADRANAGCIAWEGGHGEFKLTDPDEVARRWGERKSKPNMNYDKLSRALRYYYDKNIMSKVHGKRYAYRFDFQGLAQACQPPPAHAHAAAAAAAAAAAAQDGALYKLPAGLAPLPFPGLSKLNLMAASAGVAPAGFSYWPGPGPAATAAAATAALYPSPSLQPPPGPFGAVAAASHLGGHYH
The note with it: protein: recombinant; tags: N-terminal GST; dsDNA, one strand shown. Put shortly: as §1

A further assay concerns the target ETV5 (Homo sapiens, UniProt P41161 1-510). The conditions noted are these: protein: recombinant; tags: N-terminal GST; dsDNA, one strand shown. The method, boiled down: as §1
The target of a further assay is HSF1 (Homo sapiens, UniProt Q00613 1-529). The conditions noted are these: protein: recombinant; tags: N-terminal GST; chain copies: 3; dsDNA, one strand shown. The method, boiled down: as §1
In the next assay the target is T8, SPIC (Homo sapiens, UniProt Q8N5J4 1-248).
T8 sequence: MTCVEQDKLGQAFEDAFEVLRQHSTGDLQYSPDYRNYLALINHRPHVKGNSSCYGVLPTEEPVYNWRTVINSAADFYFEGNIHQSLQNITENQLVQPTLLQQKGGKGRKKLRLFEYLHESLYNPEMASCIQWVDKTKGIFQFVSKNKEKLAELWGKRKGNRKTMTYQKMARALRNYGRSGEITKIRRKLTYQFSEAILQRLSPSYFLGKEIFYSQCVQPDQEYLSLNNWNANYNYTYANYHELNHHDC
The note with it: protein: recombinant; tags: N-terminal GST; dsDNA, one strand shown. The method, boiled down:
as §1

For another assay, the target named is ELF4 (Homo sapiens, UniProt Q99607 1-663). The conditions noted are these: protein: recombinant; tags: N-terminal GST; dsDNA, one strand shown. The method, boiled down: as §1
The next assay deals with T9, ELK4 (Homo sapiens, UniProt P28324-2 1-405).
T9 sequence: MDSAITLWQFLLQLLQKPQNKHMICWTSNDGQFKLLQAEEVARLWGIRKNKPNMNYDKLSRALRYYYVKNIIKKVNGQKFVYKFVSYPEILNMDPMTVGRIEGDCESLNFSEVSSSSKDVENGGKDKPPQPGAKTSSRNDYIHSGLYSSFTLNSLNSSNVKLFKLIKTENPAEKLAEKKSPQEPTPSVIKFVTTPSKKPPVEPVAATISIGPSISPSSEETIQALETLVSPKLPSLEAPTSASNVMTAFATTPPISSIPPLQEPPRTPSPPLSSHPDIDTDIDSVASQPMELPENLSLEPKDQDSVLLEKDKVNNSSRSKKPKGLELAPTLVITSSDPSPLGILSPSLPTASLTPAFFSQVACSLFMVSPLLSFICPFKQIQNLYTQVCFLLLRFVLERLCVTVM
The conditions noted are these: protein: recombinant; tags: N-terminal GST; dsDNA, one strand shown. Put shortly: as §1

For another assay, the target named is T10, ETV2 (Homo sapiens, UniProt O00321 1-342).
T10 sequence: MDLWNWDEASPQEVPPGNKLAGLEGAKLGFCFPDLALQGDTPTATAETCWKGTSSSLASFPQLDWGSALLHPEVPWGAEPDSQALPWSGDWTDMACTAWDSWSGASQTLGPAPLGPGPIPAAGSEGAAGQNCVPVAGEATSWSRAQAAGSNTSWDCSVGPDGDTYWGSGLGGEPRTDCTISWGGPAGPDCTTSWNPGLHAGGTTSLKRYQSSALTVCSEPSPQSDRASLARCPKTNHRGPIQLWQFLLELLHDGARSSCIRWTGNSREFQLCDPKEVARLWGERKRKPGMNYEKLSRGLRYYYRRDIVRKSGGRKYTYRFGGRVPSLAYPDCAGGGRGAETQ
The note with it: protein: recombinant; tags: N-terminal GST; dsDNA, one strand shown. Put shortly: as §1

The target of a further assay is T11, ELF3 (Homo sapiens, UniProt P78545 1-371).
T11 sequence: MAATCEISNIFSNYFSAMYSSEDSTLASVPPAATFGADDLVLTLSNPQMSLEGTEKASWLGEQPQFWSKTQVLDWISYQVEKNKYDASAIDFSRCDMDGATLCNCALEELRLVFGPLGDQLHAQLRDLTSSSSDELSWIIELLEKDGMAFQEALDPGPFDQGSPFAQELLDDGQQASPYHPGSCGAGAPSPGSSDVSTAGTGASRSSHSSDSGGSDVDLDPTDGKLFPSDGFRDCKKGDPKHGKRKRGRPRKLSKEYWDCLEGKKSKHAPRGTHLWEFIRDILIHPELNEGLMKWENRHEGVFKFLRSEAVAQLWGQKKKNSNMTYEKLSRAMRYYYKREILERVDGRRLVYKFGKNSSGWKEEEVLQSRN
The conditions noted are these: protein: recombinant; tags: N-terminal GST; dsDNA, one strand shown. The method, boiled down: as §1

For the next assay, the target named is CRX (Homo sapiens, UniProt O43186 1-299). The note with it: protein: recombinant; tags: N-terminal GST; dsDNA, one strand shown. The method, boiled down:
as §1

In a further assay the target is ETV1 (Homo sapiens, UniProt P50549 1-477). The conditions noted are these: protein: recombinant; tags: N-terminal GST; dsDNA, one strand shown. The method, boiled down:
as §1

Chain of ETV1 (P50549 whole entry): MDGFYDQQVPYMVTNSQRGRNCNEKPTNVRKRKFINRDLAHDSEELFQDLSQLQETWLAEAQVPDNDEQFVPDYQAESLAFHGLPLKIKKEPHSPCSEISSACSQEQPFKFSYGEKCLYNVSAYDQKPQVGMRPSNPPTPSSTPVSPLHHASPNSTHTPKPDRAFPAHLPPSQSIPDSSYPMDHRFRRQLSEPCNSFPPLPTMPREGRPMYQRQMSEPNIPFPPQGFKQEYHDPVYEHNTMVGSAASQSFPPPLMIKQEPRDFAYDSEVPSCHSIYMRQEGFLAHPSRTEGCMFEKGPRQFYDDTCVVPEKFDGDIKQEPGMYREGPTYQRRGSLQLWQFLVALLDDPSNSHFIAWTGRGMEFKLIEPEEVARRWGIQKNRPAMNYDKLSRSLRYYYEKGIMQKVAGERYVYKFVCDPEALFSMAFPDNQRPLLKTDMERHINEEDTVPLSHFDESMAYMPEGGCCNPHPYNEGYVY
Chain of ETV5 (P41161 whole entry): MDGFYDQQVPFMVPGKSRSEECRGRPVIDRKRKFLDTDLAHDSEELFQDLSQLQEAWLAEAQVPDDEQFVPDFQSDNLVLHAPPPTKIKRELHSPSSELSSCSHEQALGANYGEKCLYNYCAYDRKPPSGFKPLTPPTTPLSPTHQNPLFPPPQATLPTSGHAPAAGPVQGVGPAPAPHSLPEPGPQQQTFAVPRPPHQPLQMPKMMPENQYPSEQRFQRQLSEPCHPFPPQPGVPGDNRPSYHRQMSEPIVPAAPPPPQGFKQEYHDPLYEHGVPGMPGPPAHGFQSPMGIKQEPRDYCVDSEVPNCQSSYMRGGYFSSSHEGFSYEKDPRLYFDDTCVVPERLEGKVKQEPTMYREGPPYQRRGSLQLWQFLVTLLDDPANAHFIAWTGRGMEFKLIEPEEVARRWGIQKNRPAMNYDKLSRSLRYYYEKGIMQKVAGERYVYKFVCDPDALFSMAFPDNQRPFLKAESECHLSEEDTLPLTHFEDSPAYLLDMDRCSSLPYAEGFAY
Chain of CRX (O43186 whole entry): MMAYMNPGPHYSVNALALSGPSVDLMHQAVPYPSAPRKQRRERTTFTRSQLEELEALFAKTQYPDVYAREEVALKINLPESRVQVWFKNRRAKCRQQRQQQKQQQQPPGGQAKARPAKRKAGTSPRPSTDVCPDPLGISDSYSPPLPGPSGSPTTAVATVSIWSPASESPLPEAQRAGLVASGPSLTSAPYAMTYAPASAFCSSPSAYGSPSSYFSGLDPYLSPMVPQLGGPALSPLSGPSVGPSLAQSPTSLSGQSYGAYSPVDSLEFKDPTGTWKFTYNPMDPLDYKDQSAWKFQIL
Chain of SPIB (Q01892 whole entry): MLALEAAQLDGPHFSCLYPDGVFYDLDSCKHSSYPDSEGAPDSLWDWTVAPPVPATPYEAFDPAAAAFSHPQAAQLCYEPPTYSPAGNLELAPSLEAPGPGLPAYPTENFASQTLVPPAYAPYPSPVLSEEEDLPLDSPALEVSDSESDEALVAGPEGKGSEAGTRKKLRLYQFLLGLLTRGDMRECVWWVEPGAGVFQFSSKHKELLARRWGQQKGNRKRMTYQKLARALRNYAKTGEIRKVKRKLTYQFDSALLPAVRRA
Chain of HSF1 (Q00613 whole entry): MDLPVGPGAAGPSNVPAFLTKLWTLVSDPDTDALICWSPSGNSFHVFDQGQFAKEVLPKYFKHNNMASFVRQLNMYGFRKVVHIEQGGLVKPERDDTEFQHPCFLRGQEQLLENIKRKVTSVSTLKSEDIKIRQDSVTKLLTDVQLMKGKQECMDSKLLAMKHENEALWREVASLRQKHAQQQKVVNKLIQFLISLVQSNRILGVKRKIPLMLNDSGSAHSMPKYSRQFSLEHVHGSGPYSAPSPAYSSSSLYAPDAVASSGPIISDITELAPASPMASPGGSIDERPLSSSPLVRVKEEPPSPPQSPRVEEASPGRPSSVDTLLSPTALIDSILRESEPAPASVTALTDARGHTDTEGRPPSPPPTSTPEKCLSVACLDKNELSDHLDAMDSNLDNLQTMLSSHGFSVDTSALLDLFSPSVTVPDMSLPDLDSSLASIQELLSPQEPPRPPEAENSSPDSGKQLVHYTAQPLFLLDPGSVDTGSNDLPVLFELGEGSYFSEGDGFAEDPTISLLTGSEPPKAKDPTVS
Chain of ELF4 (Q99607 whole entry): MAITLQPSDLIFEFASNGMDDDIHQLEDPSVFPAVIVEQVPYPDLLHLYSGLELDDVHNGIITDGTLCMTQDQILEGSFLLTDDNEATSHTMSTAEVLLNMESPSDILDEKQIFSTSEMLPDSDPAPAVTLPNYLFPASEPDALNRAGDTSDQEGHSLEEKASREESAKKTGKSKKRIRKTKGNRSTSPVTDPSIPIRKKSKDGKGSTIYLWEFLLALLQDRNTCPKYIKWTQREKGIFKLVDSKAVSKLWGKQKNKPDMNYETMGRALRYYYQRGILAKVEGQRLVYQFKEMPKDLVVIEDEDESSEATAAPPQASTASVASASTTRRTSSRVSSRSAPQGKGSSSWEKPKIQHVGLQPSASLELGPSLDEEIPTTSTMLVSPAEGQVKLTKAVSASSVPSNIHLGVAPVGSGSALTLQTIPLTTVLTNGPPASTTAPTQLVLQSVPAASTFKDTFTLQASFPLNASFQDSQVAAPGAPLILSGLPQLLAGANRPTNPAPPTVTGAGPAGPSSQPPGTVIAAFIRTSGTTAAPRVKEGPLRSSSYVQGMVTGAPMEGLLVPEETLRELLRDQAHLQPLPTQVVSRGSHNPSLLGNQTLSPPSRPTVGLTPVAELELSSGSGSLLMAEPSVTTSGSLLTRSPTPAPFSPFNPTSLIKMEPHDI
Chain of ELF1 (P32519 whole entry): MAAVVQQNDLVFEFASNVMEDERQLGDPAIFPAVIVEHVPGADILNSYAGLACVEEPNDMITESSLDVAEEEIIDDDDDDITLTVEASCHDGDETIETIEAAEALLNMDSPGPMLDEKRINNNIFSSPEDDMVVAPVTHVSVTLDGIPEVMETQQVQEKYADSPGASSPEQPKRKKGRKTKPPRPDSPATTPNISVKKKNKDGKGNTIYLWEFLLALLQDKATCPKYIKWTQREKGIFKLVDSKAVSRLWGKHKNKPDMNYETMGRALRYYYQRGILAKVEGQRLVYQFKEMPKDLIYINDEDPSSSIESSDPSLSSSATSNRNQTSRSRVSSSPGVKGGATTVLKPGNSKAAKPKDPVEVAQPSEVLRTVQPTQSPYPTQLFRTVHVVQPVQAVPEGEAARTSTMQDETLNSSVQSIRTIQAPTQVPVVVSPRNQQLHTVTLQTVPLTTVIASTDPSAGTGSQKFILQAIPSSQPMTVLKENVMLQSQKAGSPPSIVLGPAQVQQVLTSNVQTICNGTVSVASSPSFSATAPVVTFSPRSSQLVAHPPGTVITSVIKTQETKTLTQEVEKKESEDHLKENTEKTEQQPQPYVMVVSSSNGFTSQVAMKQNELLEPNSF

With CTTTTA, the binding signal with FLI1 is 1.41 fold enrichment (6-mer frequency, TF over GST control); with ELK1 it was 1.28 fold enrichment (6-mer frequency, TF over GST control); with GABPA, 1.41 fold enrichment (6-mer frequency, TF over GST control); with ERG, 1.28 fold enrichment (6-mer frequency, TF over GST control); with ELF1, 1.29 fold enrichment (6-mer frequency, TF over GST control); in the assay with EHF, 1.28 fold enrichment (6-mer frequency, TF over GST control). For the same sequence, the binding signal in the assay with SPI1 is 1.4 fold enrichment (6-mer frequency, TF over GST control); in the assay with SPIB, 1.35 fold enrichment (6-mer frequency, TF over GST control); in the assay with ELK3, 1.4 fold enrichment (6-mer frequency, TF over GST control); in the assay with FEV, 1.36 fold enrichment (6-mer frequency, TF over GST control); with ETV5, 1.29 fold enrichment (6-mer frequency, TF over GST control); in the assay with HSF1 it was 1.3 fold enrichment (6-mer frequency, TF over GST control). Also, the binding signal with SPIC was 1.49 fold enrichment (6-mer frequency, TF over GST control); in the assay with ELF4, 1.43 fold enrichment (6-mer frequency, TF over GST control); with ELK4, 1.21 fold enrichment (6-mer frequency, TF over GST control); with ETV2, 1.28 fold enrichment (6-mer frequency, TF over GST control); with ELF3, 1.34 fold enrichment (6-mer frequency, TF over GST control); in the assay with CRX, 1.61 fold enrichment (6-mer frequency, TF over GST control). For the same sequence, the binding signal in the assay with ETV1 is 1.41 fold enrichment (6-mer frequency, TF over GST control).
